The values that follow come from PubChem BioAssay (NCI).

Test systems include HCT-15 colon; HT29 colon; SNB-75 CNS; SNB-19 CNS; U251 CNS; SK-MEL-5 melanoma; UACC-62 melanoma; LOX IMVI melanoma; SK-MEL-28 melanoma; SK-MEL-2 melanoma; EKVX NSCLC; SN12C renal; UO-31 renal; TK-10 renal; ACHN renal; CAKI-1 renal; CCRF-CEM leukemia; MOLT-4 leukemia; PC-3 prostate; A498 renal.
Common to all, as to test: NCI-60 one-dose screen, 48 h (100 = growth as untreated, 0 = no growth, -100 = all killed)
What all share (settings): 10 µM unless noted

The panel holds about 83,000 compounds, 20% with a hit somewhere; the sample as a whole holds those more often.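 Compound tested at a single concentration for 48 hours in 96-well plates; a percent growth value below 10 was scored as active.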 Unmarked numbers belong to inactive results. The source made the active and inactive calls.

In the case of `OCc1cnccc1NCCCCOc1ccc(Oc2ccccc2)cc1`, the growth in the assay on HCT-15 colon was 49.8%; in the assay on HT29 colon, 24.6%; in the assay on SNB-75 CNS, 71.6%; in the assay with SNB-19 CNS, 74.6%; with U251 CNS, 52.3%; in the assay with SK-MEL-5 melanoma, 15.7%. For the same compound, the growth in the assay with UACC-62 melanoma is 61.5%; with LOX IMVI melanoma, 45.9%; in the assay with SK-MEL-28 melanoma it was 70.2%; with SK-MEL-2 melanoma it was 81.6%; with EKVX NSCLC it was 50.6%; with SN12C renal, 70.7%. For the same compound, the growth is 49.8% in the assay with UO-31 renal; 66.1% in the assay with TK-10 renal; 80.3% in the assay on ACHN renal; 70.7% with CAKI-1 renal; 53.9% with CCRF-CEM leukemia; 45.1% in the assay with MOLT-4 leukemia.
As to `O=C1C=CC(=O)N1c1cccc(Cl)c1`, the growth with HCT-15 colon was 101%; in the assay on HT29 colon, 85.9%; with SNB-19 CNS it was 118%; in the assay with U251 CNS, 99.2%; in the assay on PC-3 prostate it was 89.2%; in the assay with SK-MEL-5 melanoma, 106%. The growth in the assay with UACC-62 melanoma was 105%; with LOX IMVI melanoma it was 102%; in the assay with SK-MEL-28 melanoma it was 108%; in the assay with SK-MEL-2 melanoma it was 116%; in the assay on EKVX NSCLC, 108%; with SN12C renal, 126%. The growth with UO-31 renal was 104%; with TK-10 renal it was 68.2%; with ACHN renal, 98.4%; in the assay with CAKI-1 renal, 79.4%; in the assay with A498 renal, 94.6%; in the assay with CCRF-CEM leukemia, 55.4%.
Consider `CC(=O)O[C@H]1Cc2c([nH]c3ccccc23)[C@@H](c2ccc(Cl)cc2)N1C(=O)CCNC(C)(C)C`, for which the growth in the assay with HCT-15 colon was 69.9%; in the assay with HT29 colon, 29%; with SNB-75 CNS, 42.6%; in the assay with SNB-19 CNS, 69.3%; in the assay on U251 CNS, 50.6%; with SK-MEL-5 melanoma it was -79.5% (active). In addition, the growth is 53.1% in the assay on UACC-62 melanoma; 25.6% with LOX IMVI melanoma; 8.92% (active) with SK-MEL-28 melanoma; 79.4% in the assay on SK-MEL-2 melanoma; 67.2% in the assay with EKVX NSCLC; 58.4% in the assay with SN12C renal. Also, the growth is 23.7% in the assay on UO-31 renal; 94.5% in the assay with TK-10 renal; 64.5% in the assay with ACHN renal; 63.6% in the assay with CAKI-1 renal; 41% in the assay with CCRF-CEM leukemia; 28.6% in the assay on MOLT-4 leukemia.
Turning to `CCCCCN1C=C/C(=C\C(=O)n2ccc3ccccc32)c2ccccc21`, the growth in the assay on HCT-15 colon is 98.4%; with HT29 colon, 80.6%; with SNB-75 CNS it was 90.9%; with SNB-19 CNS, 106%; with U251 CNS, 91.1%; in the assay on SK-MEL-5 melanoma, 97.3%. Also, the growth with UACC-62 melanoma is 67%; in the assay on LOX IMVI melanoma, 92%; in the assay with SK-MEL-28 melanoma, 104%; in the assay with EKVX NSCLC, 69.3%; with SN12C renal, 89.9%; in the assay with UO-31 renal, 49.4%. For the same compound, the growth was 110% in the assay with TK-10 renal; 93.5% with ACHN renal; 70.6% with CAKI-1 renal; 94.6% with CCRF-CEM leukemia; 90% in the assay with MOLT-4 leukemia.
Take `O=C(c1ccccc1)N1N=C(c2ccc(-n3ccc(C(F)(F)F)n3)c(F)c2)CC1c1ccc[nH]1` (centres undefined): the growth in the assay on HCT-15 colon was 100%; with HT29 colon, 98.8%; with SNB-75 CNS, 98.4%; in the assay on SNB-19 CNS, 99.1%; in the assay on U251 CNS, 98.5%; in the assay on SK-MEL-5 melanoma it was 103%. The growth is 101% with UACC-62 melanoma; 101% in the assay with LOX IMVI melanoma; 111% in the assay with SK-MEL-28 melanoma; 102% with SK-MEL-2 melanoma; 100% with EKVX NSCLC; 101% in the assay with SN12C renal. In addition, the growth is 90.4% in the assay on UO-31 renal; 99.2% with TK-10 renal; 110% with ACHN renal; 98.3% with CAKI-1 renal; 105% in the assay with CCRF-CEM leukemia; 98.8% with MOLT-4 leukemia.
With `O=Cc1ccc(-c2cn3ccnc3c(-c3ccc4ncn(Cc5ccccc5)c4c3)n2)cc1`, the growth with HCT-15 colon is 50.9%; in the assay on HT29 colon it was 82.5%; with SNB-75 CNS, 78.6%; with SNB-19 CNS it was 85.6%; with U251 CNS, 68%; in the assay with SK-MEL-5 melanoma, 43.5%. The growth with UACC-62 melanoma was 62.9%; in the assay with LOX IMVI melanoma, 53.1%; with SK-MEL-28 melanoma, 92.5%; in the assay with SK-MEL-2 melanoma, 72.2%; with EKVX NSCLC, 79.1%; in the assay with SN12C renal, 79.3%. In addition, the growth is 17.8% with UO-31 renal; 99.3% with TK-10 renal; 88.4% in the assay with ACHN renal; 63.4% in the assay with CAKI-1 renal; 88.8% in the assay with A498 renal; 22.1% in the assay on CCRF-CEM leukemia. Besides, in the assay with MOLT-4 leukemia, the growth is 41.3%.
Take `CNCCn1c(=O)c2cc(OC)c(OC)cc2c2ccc3cc4c(cc3c21)OCO4`: the growth in the assay with HCT-15 colon is 17.3%; in the assay with HT29 colon it was 2.8% (active); in the assay with SNB-75 CNS, -0.403% (active); with SNB-19 CNS, 8.32% (active); in the assay with U251 CNS, 5.74% (active); in the assay on SK-MEL-5 melanoma, -60.7% (active). In addition, the growth in the assay with UACC-62 melanoma was -79.7% (active); in the assay with LOX IMVI melanoma, -46.1% (active); in the assay with SK-MEL-28 melanoma, -34.2% (active); with SK-MEL-2 melanoma, -76.1% (active); in the assay on EKVX NSCLC, -6.68% (active); in the assay with SN12C renal it was 2.31% (active). Moreover, the growth with UO-31 renal is -66.4% (active); in the assay on TK-10 renal, -68.9% (active); in the assay with ACHN renal it was -76% (active); with CAKI-1 renal, -84.9% (active); with CCRF-CEM leukemia it was -1.64% (active); with MOLT-4 leukemia, -10.3% (active).
As to `COc1cc(/C=C\c2cc(OC)c(OC)c(OC)c2)cc(NC(=O)/C=C/c2cc(OC)c(OC)c(OC)c2)c1OC`, the growth in the assay on HCT-15 colon is 34.6%; with HT29 colon, 32%; in the assay with SNB-75 CNS, 51.8%; with SNB-19 CNS, 72%; in the assay with U251 CNS it was 71%; with SK-MEL-5 melanoma it was -45.3% (active). Moreover, the growth with UACC-62 melanoma is 29.7%; in the assay on LOX IMVI melanoma it was 35.5%; in the assay on SK-MEL-28 melanoma it was 47.6%; with SK-MEL-2 melanoma, 47%; in the assay with EKVX NSCLC, 47.6%; in the assay on SN12C renal, 66.9%. Besides, the growth with UO-31 renal is 24.9%; in the assay with TK-10 renal it was 71.3%; in the assay on ACHN renal, 52.7%; in the assay on CAKI-1 renal, 22.7%; in the assay on CCRF-CEM leukemia it was 25.8%; with MOLT-4 leukemia it was 30.9%.
